For 40 compounds, Potency results are on record in PubChem BioAssay (Tox21).

Results filed as inconclusive are left out. Where a call stands in place of a potency, no number is given. Calls of active or inactive are those of the source. Calls come from the whole dose curve; as a rule, active = well fitted inhibition curve with a large enough effect in the repeat runs; inconclusive = weak or mixed curves; inactive = flat fitted curve, though single readings scatter.

Sequence of Luciferin 4-monooxygenase (Photinus pyralis) (P08659 whole entry, looked up): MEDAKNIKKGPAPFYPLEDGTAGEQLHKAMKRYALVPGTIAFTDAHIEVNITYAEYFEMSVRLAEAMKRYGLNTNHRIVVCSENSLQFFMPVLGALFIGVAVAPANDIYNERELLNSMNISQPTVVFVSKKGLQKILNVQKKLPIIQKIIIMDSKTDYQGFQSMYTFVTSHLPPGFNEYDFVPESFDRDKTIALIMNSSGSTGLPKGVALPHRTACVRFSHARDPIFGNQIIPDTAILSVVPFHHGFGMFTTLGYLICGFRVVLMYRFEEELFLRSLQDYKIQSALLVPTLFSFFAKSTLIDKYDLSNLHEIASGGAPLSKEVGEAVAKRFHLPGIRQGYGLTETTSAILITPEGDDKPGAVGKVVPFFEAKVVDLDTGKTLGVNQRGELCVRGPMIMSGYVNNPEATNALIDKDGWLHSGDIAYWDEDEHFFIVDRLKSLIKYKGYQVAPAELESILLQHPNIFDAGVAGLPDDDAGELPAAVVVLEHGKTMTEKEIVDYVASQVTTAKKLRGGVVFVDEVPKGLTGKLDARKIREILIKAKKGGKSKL

This assay addresses Luciferin 4-monooxygenase (Photinus pyralis) (UniProt P08659). The experiment in a line: qHTS assay to identify small molecule inhibitors of firefly luciferase (AID 1224835). Note: nearly all actives have a fitted effect of over 25% in size. The note with it: purified P. pyralis luciferase, luminescence inhibition; series mostly up to 115 µM. The source says:
U.S. Tox21 Program National Center for Advancing Translational Sciences [NCATS] NIH Chemical Genomics Center [NCGC] U.S. Environmental Protection Agency [EPA] National Institutes of Environmental Health Sciences [NIEHS] National Toxicology Program [NTP] U.S. Food and Drug Administration [FDA] Tox21 Assay Overview: Firefly (Photinus pyralis) luciferase is one of the most commonly used transcriptional reporters. Firefly luciferase reporter-gene assays are generally considered one of the most sensitive assay types (Wood, 1995; Wood, 1998). However, it was initially observed, in 1991, by Thompson et al., that compounds that resemble the substrates of firefly luciferase (FLuc) can act as competitive inhibitors of the enzyme, and that these compounds, upon interaction with luciferase in the cell, can actually stabilize the protein and increase its half-life. Previous profiling work by other groups to determine the prevalence of compounds that affect FLuc enzymatic activity (PubChem AID 411) identified that ~3% of the MLSMR library (then at ~72K) inhibited FLuc. […] Thus the Tox21 10K library is profiled for activity against FLuc using a biochemical assay of purified FLuc and KM concentrations of FLuc substrates (D-luciferin and ATP).
These assay plates were then treated with 23nL of compound or DMSO using a Kalypsys pin tool, which allows for delivery of a 6-point interplate titration of each compound to the assay plate (quantitative HTS.) 1 uL of firefly luciferase mix (containing 50 mM Tris acetate, pH 7.6, 0.04 uM P. pyralis luciferase, 0.01% Tween, 0.05% BSA and dH2O) was then delivered by FRD to each well. Luciferase activity was then measured using a ViewLux CCD imager.
In general terms: qHTS replaces the single test concentration by a dilution series.
Turning to `OCC(O)[C@@H](O)[C@H](O)[C@H](O)CO[C@H]1O[C@H](CO)[C@@H](O)[C@H](O)[C@H]1O` (stereo not given in full), the Potency entry was “inactive”. As to `CCCCc1ccc(N)cc1`, the Potency entry was “inactive”. Turning to `CNc1ncnc2nc[nH]c12`, the Potency result is “inactive”. For the compound `O=c1[nH]c2ccccc2c(=O)n1CCCl`, the Potency result was “inactive”.

With `COc1ccc2cc(C=O)ccc2c1`, the Potency is 34.7 µM (active). Turning to `CC(CCO)CCCC(C)(C)O` (stereo not given), the Potency entry is “inactive”.

Regarding `O=C(O)c1cccc(C(=O)O)n1`, the Potency entry was “inactive”. To `CCc1cc(S(=O)(=O)O)c2cc(C(C)C)cccc1-2` belongs “inactive”; to `CCCC(C)CO` (stereo not given), “inactive”; to `CCCCCC[C@@H](CCC)C(=O)O`, “inactive”. Turning to `CC(C)(O)c1ccccc1`, the Potency result was “inactive”.

Consider `CCCCCCCCCCCCCCCCCCOCC(O)CO` (stereo not given), for which the Potency result was “inactive”.

Consider `NCCN1CCNC1=O`, for which the Potency result was “inactive”. For `NC(CS)C(=O)O` (stereo not given), the Potency result was “inactive”. `O=C(O)c1ccccc1S`: the Potency result was “inactive”. For the compound `CCCc1ccccc1O`, the Potency result is “inactive”. As to `CCCCCCCCC=O`, the Potency entry is “inactive”.

With `CC1=CC(C)C(C=O)C(C)C1` (stereo not given), the Potency entry was “inactive”. For the compound `COc1nc(C)nc(N)n1`, the Potency entry is “inactive”.

`O=S(=O)(c1cccc2cnccc12)N1CCCNCC1`: the Potency entry is “inactive”. Regarding `Nc1ccn(C2CO[C@H](CO)O2)c(=O)n1` (stereo not given in full), the Potency entry was “inactive”. `COC(=O)CCCC(=O)O`: the Potency result is “inactive”.

Regarding `Oc1ccc2c(c1)OC[C@@H](N1CCC(O)(c3ccc(F)cc3)CC1)[C@H]2O`, the Potency is 1.55 µM (active). In the case of `CCN1CCCC(OC(=O)C(c2ccccc2)c2ccccc2)C1` (stereo not given), the Potency result is “inactive”.

As for `CNC(=O)c1c(I)c(NC(=O)CCCCC(=O)Nc2c(I)c(C(=O)O)c(I)c(C(=O)NC)c2I)c(I)c(C(=O)O)c1I`, the Potency result was “inactive”. Regarding `COc1cccc(Br)c1`, the Potency result is “inactive”. To `N#CCN(CC#N)CCN(CC#N)CC#N` belongs “inactive”; to `CC1=CC(=O)CCC1`, “inactive”; to `C=C(C)C1CC=C(C)C(O)C1` (stereo not given), “inactive”.

With `CCO[Si](CCCN=C=O)(OCC)OCC`, the Potency entry was “inactive”. To `NC1CCN(c2cccc(Cl)n2)CC1` belongs “inactive”.

Consider `CCCCCCC(CCCCCCCCCCC(=O)OCC(COC(C)=O)OC(C)=O)OC(C)=O` (stereo not given), for which the Potency entry was “inactive”. Take `CC(C)(O)C(=O)c1ccc(OCCO)cc1`: the Potency entry was “inactive”. With `CCCCCCCCCCCCI`, the Potency is 56.7 µM (active). Consider `C[N+](C)(C)CC[N+]1(C)Cc2c(Cl)c(Cl)c(Cl)c(Cl)c2C1`, for which the Potency entry is “inactive”. Regarding `CCOC(=O)Nc1ccc2c(c1)N(C(=O)CCN1CCOCC1)c1ccccc1S2`, the Potency result was “inactive”. Regarding `COC[C@H](c1ccc(C(F)(F)F)cc1)N1CCN(C2(C)CCN(C(=O)c3c(C)ncnc3C)CC2)C[C@H]1C`, the Potency result is “inactive”. To `C=C(C)[C@@H]1CCC2=CC(=O)C[C@@H](C)[C@]2(C)C1` belongs “inactive”; to `C#CC(O)C(CC)CCCC` (stereo not given), “inactive”; to `Fc1ccccc1-c1ccccc1`, “inactive”.
